Bioassay records from PubChem BioAssay.
An excerpt weighted towards active compounds, which were near 4.2% of everything screened.
CCHF vOTU inh-1: CCHFV vOTU protease inhibition. Pep-AMC fluorescence. inhibition, % at 11.5 µM. 0.55% of 370,000 active. AID 651958; further: 0% = vehicle wells with enzyme and 100% = no enzyme wells
GDH-TPI inh: counter-screen for M. tuberculosis FBA inhibitors: GDH-TPI coupled enzymes. AID 588335. 1.2% of 360,000 active. inhibition, % at 4.8 µM. GDH-TPI coupled enzyme counterscreen, NADH absorbance;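 further: 0% = DMSO wells and 100% = wells lacking the enzyme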
RecA intein inh: blocks M. tuberculosis RecA intein splicing. P9WHJ3. cell-free RecA intein splicing, fluorescence. inhibition, % (no concentration beside the values). 0.75% of 290,000 active. AID 2221; in the data active means inhibition above about 30%;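 further: 0% = vehicle wells and 100% = reference inhibitor control wells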
Mtb bLac sens: beta-lactam sensitization of Mtb H37Rv | AID 434955 | inhibition, % at 25 µM | M. tuberculosis H37Rv growth with meropenem, percent inhibition | 0.27% of 330,000 active; call rule not given here;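 further: growth measured after seven days incubation then overnight dye step; 0% = bacteria only wells and 100% = bacteria with antibiotic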
Mtb FBA inh: inhibitors of M. tuberculosis fructose-bisphosphate aldolase; purified M. tuberculosis FBA, fluorescence read-out; inhibition, % at 1 µM; 2.3% of 360,000 active; in the data active means inhibition above about 27%;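 further: 0% = vehicle and 100% = reference inhibitor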
Target sequence (P9WQA3 whole entry, looked up): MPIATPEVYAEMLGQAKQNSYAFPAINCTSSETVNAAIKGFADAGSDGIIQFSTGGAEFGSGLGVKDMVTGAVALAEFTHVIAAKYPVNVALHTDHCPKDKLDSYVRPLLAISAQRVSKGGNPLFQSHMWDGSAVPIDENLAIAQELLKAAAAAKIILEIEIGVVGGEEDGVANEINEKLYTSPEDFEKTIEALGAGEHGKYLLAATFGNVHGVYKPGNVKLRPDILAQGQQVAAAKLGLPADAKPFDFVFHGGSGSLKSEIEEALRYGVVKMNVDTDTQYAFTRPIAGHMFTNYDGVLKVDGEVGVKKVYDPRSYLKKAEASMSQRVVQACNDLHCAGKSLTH
CCHF vOTU inh-2: CCHFV vOTU protease inhibition, confirmation; inhibition, % at 11.5 µM; shares compounds with CCHF vOTU inh-1; 17% of 1,900 active; Recombinant CCHFV vOTU, Pep-AMC fluorescence; AID 686976
The depositor's hits bear a star; ? = inconclusive; . = no result shown. Unless noted, no stated cut-off is given here; in the data, active means inhibition above about 30%; inactive means the rest.

SMILES	CCHF vOTU inh-1	GDH-TPI inh	RecA intein inh	Mtb bLac sens	Mtb FBA inh	CCHF vOTU inh-2
CCc1c(-c2cccc(F)c2)ncn1CCc1ccccc1OC	30*	.	.	.	.	-4
O=C(NCCc1ccccc1)OCc1cn(Cc2ccc(C(F)(F)F)cc2)nn1	6	.	.	.	.	.
CCCCn1c(N)c(N(CC(C)C)C(=O)CSc2nn(-c3ccc(F)cc3)c(=S)s2)c(=O)[nH]c1=O	38*	11	.	.	-1	-29
COCCCN1C(=O)C(=O)/C(=C(/O)c2ccccc2)C1c1ccc(N(C)C)cc1 (stereo unspecified)	12	12	-3	-4	5	.
C(=N\Nc1ncnc2sc3c(c12)CCC3)/c1ccncc1	34*	18	-2	?	-5	-4
Nc1ccc2nn(-c3cccc4ccccc34)nc2c1	60*	5	-28	6	15	12
COc1ccc(NS(=O)(=O)c2cc(C(=O)O)ccc2C)cc1	-23	5	-1	8	1	.
CC(=O)Nc1ccc(S(=O)(=O)Nc2cccc(-c3csc(C)n3)c2)cc1	-9	3	-3	7	2	.
O=C(COC(=O)c1cc(-c2ccc(Cl)s2)nc2ccccc12)NCc1ccco1	-21	3	-12	29	16	.
CCOC(=O)c1cc2c(=O)n3ccccc3nc2n(C(C)C)c1=NC(=O)c1c(-c2c(F)cccc2Cl)noc1C	-45	3	-71	5	26	.
COc1ccc(C=NNC(=O)CCCC(=O)NN=Cc2ccc(OC)c(OC)c2)cc1OC	-10	17	.	.	-4	.
CN(C(=S)Nc1cccnc1)c1ccc(O)cc1	49*	-5	-1	1	5	-15
COc1ccccc1NC(=O)COC(=O)c1ccc([N+](=O)[O-])s1	80*	6	-4	98	0	100*
CCC(=O)N(C1=C(NC(C)C)C(=O)c2ccccc2C1=O)C(C)C	47*	1	15	-2	-7	31*
CCOC(=O)N1CCN(c2ccc(C(C)=O)cc2F)CC1C (stereo unspecified)	31*	12	0	2	-1	-3
CCCCCCN1C[C@H](n2cc(COC(=O)c3ccccc3)nn2)[C@@H](O)C[C@@H]1c1ccc(C)cc1	37*	1	.	.	-4	8
CC(=O)NC1(c2nnnn2CCOC(=O)Nc2ccc(Cl)cc2)CCCC1	-2	-2	-5	-2	4	.
CC(C)c1ccc(NC(=O)CSc2nnc(-c3ccco3)n2C)cc1	-1	.	.	.	.	.
CC1(c2nnnn2Cc2ccccc2)CCSCC(=O)N1Cc1cccs1 (stereo unspecified)	0	.	.	.	.	.
CN(C)c1ccc(-c2[nH][nH]c(=O)c2NC(=O)c2ccc3ccccc3n2)cc1	105*	.	.	.	-3	-11
Cc1ccc2[nH]c3c(c2c1)CNCC3	-11	10	-1	-3	1	.
CCOc1ccc(-c2nc(CN3CCCC(C(=O)N4CCOCC4)C3)c(C)o2)cc1 (stereo unspecified)	8	1	0	?	4	.
CC(=O)N1CCN(c2ccc(N3CCN(Cc4ccccc4)[C@@H](C)C3)c(C)c2)[C@H](C)C1	-3	.	.	.	.	.
CC1=C(C(=O)N(C(C)C)C(C)C)CC(CC(=O)NCCCCc2ccccc2)C(=O)N1Cc1ccc(C(C)(C)C)cc1 (stereo unspecified)	35*	.	.	.	1	16
O=C(O)c1cccc(Cn2c(Cl)c(/C=N/NC(=O)c3ccc(O)cc3)sc2=O)c1	31*	34*	1	2	-5	-4
SMILES	CCHF vOTU inh-1	GDH-TPI inh	RecA intein inh	Mtb bLac sens	Mtb FBA inh	CCHF vOTU inh-2
COc1ccc(Oc2c(Cl)cnn(C3c4ccccc4-c4ccccc43)c2=O)cc1	15	.	.	.	.	.
Fc1ccc(NC(=S)Nc2cccc3cnccc23)cc1	50*	-2	2	-5	2	65*
COc1cccc(Nc2nc(C(N)C(C)C)cs2)n1 (stereo unspecified)	34*	5	.	.	-3	-6
Cc1[nH]c2ccccc2c1/C=N/NC(=O)c1cccc(F)c1	-2	19	0	1	2	.
COc1ccc2ccccc2c1C1CC(=O)N2CN(C)CSC2=C1C#N (stereo unspecified)	79*	-1	5	-1	-3	56*
COC(=O)[C@]12C[C@H](CC(=O)NCc3cccc(C(F)(F)F)c3)C(=O)N(CCC3=CCCCC3)C1=C[C@H](C(C)C)O[C@@H]2C1CC1	33*	.	.	.	.	7
Cc1nnc(N/N=C/c2ccccc2F)n1N	75*	5	-4	5	-3	-14
C[C@@H]1CCCCO[C@H](CN(C)Cc2ccc(Cl)c(Cl)c2)[C@H](C)CN([C@@H](C)CO)C(=O)c2cc(NC(=O)Nc3ccc(F)cc3)ccc2O1	31*	3	.	.	3	-14
Cc1cccc(Oc2cc(NC(=O)Cn3cnc([N+](=O)[O-])n3)cc([N+](=O)[O-])c2)c1	33*	3	.	99	-1	-3
CCOc1cc(C(=O)Nc2ccc(S(=O)(=O)Nc3nnc(CC)s3)cc2)cc(OCC)c1OCC	38*	6	0	6	0	0
O=C(N[C@H](C(=O)N1CCC[C@H]1C(=O)NC1CCCC1)C1CCCCC1)C1CC1	-3	.	.	.	.	.
CCN(c1ccc(OC)cc1)S(=O)(=O)c1cc(-c2cc(C)no2)ccc1OC	31*	-7	6	-11	4	-18
CN(C)c1ccc(-c2[nH][nH]c(=O)c2NC(=O)c2ccccn2)cc1	113*	.	.	.	-2	2
Cc1cc(C)c2sc(N(CCCN(C)C)C(=O)c3ccc(Br)s3)nc2c1	31*	5	5	22	2	4
Cc1c(N/N=C(\C#N)C(=O)c2ccc(Cl)cc2)c(=O)n(-c2ccccc2)n1C	18	23	-7	-2	-14	.
CCc1cc(-c2cnnn2Cc2ccccc2)ccc1-c1cn(CC(C)C)nn1	30*	4	.	.	0	-10
O=C1CN(C(=O)COC(=O)c2ccco2)c2ccccc2N1	-12	-1	.	-6	-2	.
COc1cc(CNc2ccc3[nH]c(=O)[nH]c3c2)ccc1OCc1ccc(F)cc1	-1	5	0	-2	-1	.
CN(C)c1cccc2c(S(=O)(=O)NC(=O)[C@H]3O[C@@H](n4ccc(=O)[nH]c4=O)[C@H](O)[C@@H]3O)cccc12	11	.	.	.	.	.
CC1CCCN(c2ccc(C(=O)NCc3ccc4c(c3)OCO4)cc2[N+](=O)[O-])C1 (stereo unspecified)	31*	16	5	18	0	-12
Cc1cc(OCC(=O)NCCc2cccc(F)c2)c2c(C)cc(=O)oc2c1	-1	6	0	9	25	.
CC(C)(C)c1ccc(/C=N/OCC(=O)NCc2ccc(F)cc2)cc1	46*	9	1	11	-1	13
Cc1cccc(NC(=O)c2ccco2)c1C	-12	15	.	-2	1	.
CN(CC(=O)Nc1ccccc1Cl)C(=O)COC(=O)c1ccc([N+](=O)[O-])s1	78*	24	.	81	3	39*
